# Reference: the supplement of paper PMC10933113
# Structures can show the parent of a compound that is named as a salt. ± gives the uncertainty stated by the source.
# Tested on: THP-1
# Assay: CD54 surface expression induction over DMSO control (% over DMSO); higher = stronger dendritic cell activation
# Details: exposure time: 24 h
# Experimental: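 hCLAT-like CD54 and CD86 surface expression on THP1 cells after 24 h exposure at a single concentration (highest non-cytotoxic concentration, or 100-200 µM if not cytotoxic). Flow cytometry (iQue) was run on 5,000 live cells.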
row,SMILES,CD54 surface expression induction
1,COC(=O)Nc1nc2ccc(C(=O)C3CC3)cc2[nH]1 [Cyclobendazole] (100 µM),-7.19 ± 4.8
2,c1ccc2cc3c(ccc4ccccc43)cc2c1 [Benz(a)anthracene] (200 µM),-2.28 ± 4.7
3,c1ccc(CCNc2nc(-c3ccccc3)cs2)cc1 [Fanetizole] (200 µM),-4.51 ± 4.3
4,COc1cccc2c1C(=O)c1c(O)c3c(c(O)c1C2=O)C[C@@](O)(C(=O)CO)C[C@@H]3O[C@H]1C[C@H](N)[C@H](O)[C@H](C)O1 [Doxorubicin*] (10 µM),187 ± 27
5,CO[C@@H]1[C@H](OC(=O)/C=C/C=C/C=C/C=C/C(=O)O)CC[C@]2(CO2)[C@H]1[C@@]1(C)O[C@@H]1CC=C(C)C [Fumagillin] (100 µM),4.2 ± 4.4
6,CC(C)(C)c1ccc(S)cc1 [4-tert-Butylbenzenethiol] (200 µM),38.6 ± 14
7,COc1ccc(-c2cc(=S)ss2)cc1 [Anethole trithione] (100 µM),-12.4 ± 13
8,COc1cccc2c1C(=O)c1c(O)c3c(c(O)c1C2=O)C[C@@](O)(C(=O)CO)C[C@@H]3O[C@H]1C[C@H](N)[C@H](O[C@@H]2CCCCO2)[C@H](C)O1 [Pirarubicin*] (10 µM),263 ± 46
9,COP(=O)(O)OP(=O)(O)OC [Dimethyl dihydrogen diphosphate] (200 µM),-11.2 ± 2.4
10,CNc1ccc(O)cc1 [4-(Methylamino)phenol Sulfate] (10 µM),17.6 ± 8.6
11,CC1COc2ccccc2N1C(=O)C(Cl)Cl (stereo not given) [Benoxacor] (10 µM),13.4 ± 3.8
12,O=C(Nc1ccccc1)c1cc(Cl)ccc1O [5-Chlorosalicylanilide] (10 µM),-4.26 ± 3.3
13,CCCCCCC(C)O (stereo not given) [2-Octanol] (200 µM),-1.7 ± 0.35
14,O=C(CCCCCCC(=O)Nc1ccccc1)NO [Vorinostat (SAHA)] (100 µM),4.99 ± 15
15,Clc1ccc2c(c1)Nc1ccccc1S2 [2-Chlorophenothiazine] (100 µM),-15.3 ± 22
16,O=C1c2cccc(O)c2C(=O)c2c(O)cc(CO)cc21 [Aloe-emodin] (100 µM),24.6 ± 18
17,COc1ccc(C(=O)c2ccc(C)cc2)c(O)c1 [Mexenone] (300 µM),-5.78 ± 3.4
18,Cc1c(C)n(CCN(C)C)c2ccc(C(=O)OCCN(C)C)cc12 [Amindocate] (100 µM),-6.56 ± 2.9
19,Clc1ccc(C(Cn2ccnc2)OCc2ccc(Sc3ccccc3)cc2)c(Cl)c1 (stereo not given) [Fenticonazole nitrate] (100 µM),21.1 ± 8.7
20,CO[C@@]12[C@H](COC(N)=O)C3=C(C(=O)C(C)=C(N)C3=O)N1C[C@@H]1N[C@@H]12 [Mitomycin C] (100 µM),55.6 ± 52

row,SMILES,CD54 surface expression induction
1,Clc1ccccc1-c1nc(-c2ccncc2)no1 [Pifexole] (100 µM),-5.59 ± 1.4
2,"CC(C)=CCC/C(C)=C\CO [(2Z)-3,7-Dimethylocta-2,6-dien-1-ol] (200 µM)",-9.15 ± 2.5
3,CC1=C(/C=C/C(C)=C\C=C\C(C)=C\C(=O)O)C(C)(C)CCC1 [9-cis Retinoic acid] (100 µM),44.4 ± 15
4,O=C(CS)Nc1ccccc1 [Thioglycolic acid anilide] (300 µM),24 ± 1.8
5,Nc1ccc2cc3ccccc3cc2c1 [2-Aminoanthracene] (200 µM),-52.5 ± 1.6
6,"Nc1ccc(Nc2ccccc2)cc1 [N-Phenyl-1,4-benzenediamine] (200 µM)",46.9 ± 11
7,O=C(Nc1ncc([N+](=O)[O-])s1)c1cccs1 [Tenonitrozole] (10 µM),-7 ± 4.7
8,Cc1ccc(N)cc1O [5-Amino-2-methylphenol] (200 µM),34.1 ± 7.2
9,O=C(NS(=O)(=O)/C=C/c1cccs1)c1ccc(F)cc1Br (200 µM),4.11 ± 1.7
10,C[n+]1cc2c3c(ccc2c2ccc4cc5c(cc4c21)OCO5)OCO3 [Sanguinarine] (10 µM),36 ± 5.9
11,"S=C(NC1CCCCC1)NC1CCCCC1 [N,N'-Dicyclohexylthiourea] (10 µM)",-7.65 ± 5.2
12,CCOc1ccc2nc3cc(N)ccc3c(N)c2c1 [Ethacridine lactate monohydrate] (200 µM),-29.7 ± 6.5
13,N=C(N)NN=C(/C=C/c1ccc([N+](=O)[O-])o1)/C=C/c1ccc([N+](=O)[O-])o1 [Nitrovin] (10 µM),76.1 ± 15
14,Sc1nc2ccccc2s1 [2-Mercaptobenzothiazole] (100 µM),-13.7 ± 14
15,"CC(C)(C)c1cc(O)c(C(C)(C)C)cc1O [2,5-Di-tert-butylbenzene-1,4-diol] (100 µM)",38.2 ± 50
16,O=C(/C=C/C=C/c1ccc2c(c1)OCO2)N1CCCCC1 [Piperine] (100 µM),0.08 ± 0.77
17,O=C(O)Cc1cc(I)c(Oc2cc(I)c(O)c(I)c2)c(I)c1 [Tetrac] (100 µM),8.45 ± 9.3
18,COC(=O)Nc1nc2cc(Sc3ccccc3)ccc2[nH]1 [Fenbendazole] (100 µM),-38.1 ± 4.2
19,C=CC(=O)OCCn1c(=O)n(CCOC(=O)C=C)c(=O)n(CCOC(=O)C=C)c1=O (10 µM),3.33 ± 5.3
20,CN(C)c1ccc(SC#N)cc1 [4-(Dimethylamino)phenylthiocyanate] (10 µM),-9.74 ± 4.1
